Calls of active or inactive are those of the source. How the calls were made is not given here.
Biological target: Estrogen receptor (Homo sapiens) (UniProt P03372)
Experiment: ERalpha ligand binders by competition, primary screen, cell-based, Cos7 ERalpha-GFP, flow cytometry (AID 1211);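 further: 0% = DMSO vehicle wells and 100% = no E2-Alexa633 signal left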
Settings: fluorescent ligand competition, stronger effect = higher value

Estrogen receptor (Homo sapiens), sequence (P03372 whole entry, looked up): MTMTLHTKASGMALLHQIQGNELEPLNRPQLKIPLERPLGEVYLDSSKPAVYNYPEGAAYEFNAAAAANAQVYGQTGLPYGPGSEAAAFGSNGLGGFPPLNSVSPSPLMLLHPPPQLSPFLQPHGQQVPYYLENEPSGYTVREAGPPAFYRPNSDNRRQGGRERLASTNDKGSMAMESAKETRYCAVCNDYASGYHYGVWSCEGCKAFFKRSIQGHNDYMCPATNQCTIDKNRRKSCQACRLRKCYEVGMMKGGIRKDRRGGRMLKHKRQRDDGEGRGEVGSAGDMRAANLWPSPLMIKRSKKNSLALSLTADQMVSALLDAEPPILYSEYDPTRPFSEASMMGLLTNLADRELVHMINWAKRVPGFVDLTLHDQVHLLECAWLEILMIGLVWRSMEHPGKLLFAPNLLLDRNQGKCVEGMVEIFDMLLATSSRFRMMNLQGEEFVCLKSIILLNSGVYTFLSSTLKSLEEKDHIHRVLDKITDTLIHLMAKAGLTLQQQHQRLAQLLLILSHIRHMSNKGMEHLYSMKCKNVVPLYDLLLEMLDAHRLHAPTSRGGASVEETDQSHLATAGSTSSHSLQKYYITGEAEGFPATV

COC(=O)c1ccccc1NC(=O)c1noc2c1CCC2
inhibition of ligand binding (at 10 µM): 25% (inactive)
inhibition of ligand binding (binding inhibition, at 0.1 µM): 21%

COc1cc(C2Nc3c(F)cccc3C3C=CCC32)cc(Br)c1OC (stereo unspecified)
inhibition of ligand binding (at 10 µM): 10% (inactive)
inhibition of ligand binding (binding inhibition, at 0.1 µM): 20%

O=C(Cc1cccs1)Nc1ccccn1
inhibition of ligand binding (at 10 µM): 0% (inactive)
inhibition of ligand binding (binding inhibition, at 0.1 µM): 16%

CN1CCC(=NNC(=O)c2cn(-c3ccccc3)nc2-c2ccccc2)CC1
inhibition of ligand binding (at 10 µM): 3% (inactive)
inhibition of ligand binding (binding inhibition, at 0.1 µM): 11%

COc1ccc(-c2ccc(-c3noc(-c4cccs4)n3)c(OC)n2)cc1
inhibition of ligand binding (at 10 µM): 24% (inactive)
inhibition of ligand binding (binding inhibition, at 0.1 µM): 54%

CCOC(=O)Cc1csc(NC(=O)Cc2cccs2)n1
inhibition of ligand binding (at 10 µM): 28% (inactive)
inhibition of ligand binding (binding inhibition, at 0.1 µM): 12%

Cc1csc2nc(CCNS(=O)(=O)c3ccc4c(c3)OCCO4)cn12
inhibition of ligand binding (at 10 µM): 38% (active)
inhibition of ligand binding (binding inhibition, at 0.1 µM): 77%

COc1ccc(C(Nc2ccccn2)c2oc(CO)cc(=O)c2O)cc1 (stereo unspecified)
inhibition of ligand binding (at 10 µM): 32% (inactive)
inhibition of ligand binding (binding inhibition, at 0.1 µM): 22%

CCn1c(=NC(=O)c2ccc(N3C(=O)CCC3=O)cc2)sc2c(OC)ccc(OC)c21
inhibition of ligand binding (at 10 µM): 66% (active)
inhibition of ligand binding (binding inhibition, at 0.1 µM): 32%

CN1C(=O)CC(C(=O)O)SC1=Nc1cc(Cl)c(O)c(Cl)c1 (stereo unspecified)
inhibition of ligand binding (at 10 µM): 17% (inactive)
inhibition of ligand binding (binding inhibition, at 0.1 µM): 51%

CCC(=O)Nc1ccc(C(=O)Cn2nc(C(=O)O)c3ccccc3c2=O)cc1
inhibition of ligand binding (at 10 µM): 50% (inactive)
inhibition of ligand binding (binding inhibition, at 0.1 µM): 30%

CC1CCCN(c2nc3c(c(=O)[nH]c(=O)n3C)n2Cc2ccccc2Cl)C1 (stereo unspecified)
inhibition of ligand binding (at 10 µM): 33% (inactive)
inhibition of ligand binding (binding inhibition, at 0.1 µM): 58%

O=S(=O)(NCc1csc(-c2cccnc2)n1)c1ccc(Cl)s1
inhibition of ligand binding (at 10 µM): 45% (inactive)
inhibition of ligand binding (binding inhibition, at 0.1 µM): 6%

O=C(COC(=O)CCC(=O)c1cccs1)NCc1ccco1
inhibition of ligand binding (at 10 µM): 42% (active)
inhibition of ligand binding (binding inhibition, at 0.1 µM): 74%

O=C(Cn1ncc2c(=O)oc3ccccc3c21)Nc1nc2ccccc2s1
inhibition of ligand binding (at 10 µM): 7% (inactive)
inhibition of ligand binding (binding inhibition, at 0.1 µM): 22%

COc1ccc(OC)c(NC(=O)CSc2nc3ccccc3c3nc4ccccc4n23)c1
inhibition of ligand binding (at 10 µM): 26% (inactive)
inhibition of ligand binding (binding inhibition, at 0.1 µM): 60%

CCc1nc(N)nc(N)c1-c1ccc(Cl)cc1
inhibition of ligand binding (at 10 µM): 26% (inactive)
inhibition of ligand binding (binding inhibition, at 0.1 µM): 25%

CC1(C)CC(=O)c2c(oc3cc(O)c(O)cc23)C1
inhibition of ligand binding (at 10 µM): 20% (inactive)
inhibition of ligand binding (binding inhibition, at 0.1 µM): 54%

Nc1ccc(-c2nc3ccc([N+](=O)[O-])cc3[nH]2)cc1
inhibition of ligand binding (at 10 µM): 36% (active)
inhibition of ligand binding (binding inhibition, at 0.1 µM): 82%

CCc1cccc2c(C(=O)Cn3nnc(-c4ccc(OC)c(OC)c4)n3)c[nH]c12
inhibition of ligand binding (at 10 µM): 10% (inactive)
inhibition of ligand binding (binding inhibition, at 0.1 µM): 24%

COc1ccc(N2Cc3cccc(C(=O)O)c3C2=O)cc1
inhibition of ligand binding (at 10 µM): 26% (inactive)
inhibition of ligand binding (binding inhibition, at 0.1 µM): 44%

COc1cc(C(Nc2ccccn2)c2ccc3ccc(C)nc3c2O)cc(OC)c1O (stereo unspecified)
inhibition of ligand binding (at 10 µM): 54% (inactive)
inhibition of ligand binding (binding inhibition, at 0.1 µM): 16%

COc1cccc(NC(=O)CSc2nc3ccccc3c3nc4ccccc4n23)c1
inhibition of ligand binding (at 10 µM): 51% (inactive)
inhibition of ligand binding (binding inhibition, at 0.1 µM): 56%

Cc1ccc(Cc2cncc(O)c2)cc1S(=O)(=O)O
inhibition of ligand binding (at 10 µM): 36% (inactive)
inhibition of ligand binding (binding inhibition, at 0.1 µM): 20%

Cc1cccc2cc(C(c3nnnn3C(C)(C)C)N(Cc3ccco3)CC3CCCO3)c(=O)[nH]c12 (stereo unspecified)
inhibition of ligand binding (at 10 µM): 31% (inactive)
inhibition of ligand binding (binding inhibition, at 0.1 µM): 7%

CCOc1ccc(Nc2oc(-c3ccccc3Cl)nc2C#N)cc1
inhibition of ligand binding (at 10 µM): 29% (inactive)
inhibition of ligand binding (binding inhibition, at 0.1 µM): 35%

O=C(Oc1ccc(-c2cnc3ccccc3n2)cc1)c1ccc(Br)o1
inhibition of ligand binding (at 10 µM): 58% (inactive)
inhibition of ligand binding (binding inhibition, at 0.1 µM): 1%

CSC1=N/C(=C\c2ccc(Br)o2)C(=O)S1
inhibition of ligand binding (at 10 µM): 12% (inactive)
inhibition of ligand binding (binding inhibition, at 0.1 µM): 13%

O=Cc1cn(-c2ccccc2)nc1-c1cc2c(ccc3ccccc32)oc1=O
inhibition of ligand binding (at 10 µM): 40% (inactive)
inhibition of ligand binding (binding inhibition, at 0.1 µM): 55%

COc1ccc(-c2ccc(=O)[nH]n2)cc1
inhibition of ligand binding (at 10 µM): 22% (inactive)
inhibition of ligand binding (binding inhibition, at 0.1 µM): 52%

Cc1cc(NC(=O)CSc2cn(CCNC(=O)c3ccc(Cl)cc3)c3ccccc23)no1
inhibition of ligand binding (at 10 µM): 15% (inactive)
inhibition of ligand binding (binding inhibition, at 0.1 µM): 37%

C=CCn1c(COc2cccc(C)c2)nnc1SCC(=O)NC(=O)NCc1ccco1
inhibition of ligand binding (at 10 µM): 9% (inactive)
inhibition of ligand binding (binding inhibition, at 0.1 µM): 31%

Cc1ccnc(NS(=O)(=O)c2ccc(NC(=O)Cc3cccs3)cc2)n1
inhibition of ligand binding (at 10 µM): 31% (inactive)
inhibition of ligand binding (binding inhibition, at 0.1 µM): 63%

COc1cccc([C@@H]2Oc3ccc(OC)cc3C(=O)[C@H]2O)c1
inhibition of ligand binding (at 10 µM): 37% (inactive)
inhibition of ligand binding (binding inhibition, at 0.1 µM): 43%

CCCc1nc2sc3ccccc3c(=O)c2c(=O)n1Cc1ccco1
inhibition of ligand binding (at 10 µM): 42% (inactive)
inhibition of ligand binding (binding inhibition, at 0.1 µM): 1%

c1ccc(OCc2nnc3sc(C4COc5ccccc5O4)nn23)cc1 (stereo unspecified)
inhibition of ligand binding (at 10 µM): 0% (inactive)
inhibition of ligand binding (binding inhibition, at 0.1 µM): 5%

CCOc1ccccc1-n1nnnc1SCC(=O)NC(=O)NCc1ccco1
inhibition of ligand binding (at 10 µM): 5% (inactive)
inhibition of ligand binding (binding inhibition, at 0.1 µM): 5%

O=C(Nc1ccc2oc(-c3ccc4ccccc4c3)nc2c1)c1cccs1
inhibition of ligand binding (at 10 µM): 32% (inactive)
inhibition of ligand binding (binding inhibition, at 0.1 µM): 51%

COc1ccc(C2Nc3ccccc3C(=O)N2c2ccccc2)cc1CSc1ccccn1 (stereo unspecified)
inhibition of ligand binding (at 10 µM): 44% (inactive)
inhibition of ligand binding (binding inhibition, at 0.1 µM): 17%

Cc1oc2c(C)c(O)ccc2c(=O)c1N1C(=O)c2ccccc2C1=O
inhibition of ligand binding (at 10 µM): 9% (inactive)
inhibition of ligand binding (binding inhibition, at 0.1 µM): 52%

CCOC(=O)Cc1cc(-c2ccc(O)cc2)nc2ccc3ccccc3c12
inhibition of ligand binding (at 10 µM): 37% (inactive)
inhibition of ligand binding (binding inhibition, at 0.1 µM): 15%

COc1cccc(C(=O)NC2CCN(C(=O)N3c4ccccc4Sc4ccccc43)CC2)c1
inhibition of ligand binding (at 10 µM): 60% (inactive)
inhibition of ligand binding (binding inhibition, at 0.1 µM): 13%

CCc1ccc(Nc2cc(C(=O)NCCCN3CCOCC3)c3ccccc3n2)cc1
inhibition of ligand binding (at 10 µM): 25% (inactive)
inhibition of ligand binding (binding inhibition, at 0.1 µM): 32%

Reference: PubChem BioAssay AID1211 (NMMLSC, 2008)
